JMJD2A Tudor inh: blocks the human JMJD2A Tudor domain; O75164; AlphaScreen JMJD2A-Tudor / H3K4me3 peptide binding; Potency, µM (top dose mostly 114 µM), inactives show at the highest dose activity change, negative = inhibition, usual class: inhibitors; actives 4.4% (n = 390,000); note: potency is the fitted concentration of half-maximal effect; % is set by controls: 0 for no effect and ±100 for the full control effect; nearly all actives have a fitted effect of over 50% in size
HP1b binding inh: inhibitors of HP1-beta chromodomain binding to methylated histone tails; P83916; actives 0.56% (n = 390,000); AlphaScreen HP1-beta / biotin-H3K9me3 peptide binding; Potency, µM (highest dose often 114 µM), without a hit: at the top dose activity change, negative = inhibition, usual class: inhibitors; AID 540317; note: potency is the fitted concentration of half-maximal effect; nearly all actives have a fitted effect of over 70% in size
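AlphaScreen: HP1-beta (50 nM) preformed 30 min with biotin-H3(1-18)K9me3 peptide (50 nM) in PBS pH 7.4, 0.01% Tween-20. Compound added for 30 min at RT, then streptavidin donor/nickel chelate acceptor beads (10 ug/mL) for 30 min.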
G9a inh-1: G9a (human) methyltransferase inhibition. Potency, µM (top dose mostly 102 µM), inactives show at the top dose activity, negative = inhibition, actives largely listed as inhibitors. AID 504332. G9a H3K9 monomethylation, AlphaScreen, 2 h. Q96KQ7. actives 8.8% (n = 350,000); note: potency is the fitted concentration of half-maximal effect; % is set by controls: 0 for no effect and ±100 for the full control effect; nearly all actives have a fitted effect of over 75% in size
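G9a (20 nM) was preincubated 15 min with compound, then reacted 2 h at room temperature with 500 nM biotin-H3K9 peptide and 20 µM SAM. Monomethyl-H3K9 detected by AlphaScreen using anti-H3K9me1 antibody.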
BAZ2B inh: inhibitors of human BAZ2B bromodomain | Q9UIF8 | Potency, µM (series often up to 114 µM), inactives show top-dose activity change, negative = inhibition, usual class: inhibitors | AlphaScreen BAZ2B-H3K14Ac peptide displacement | AID 504333 | actives 4.4% (n = 360,000); note: potency is the fitted concentration of half-maximal effect; % is set by controls: 0 for no effect and ±100 for the full control effect; nearly all actives have a fitted effect of over 60% in size
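AlphaScreen luminescence quantifies BAZ2B engagement of H3K14Ac peptide; the protein and biotinylated peptide are both at 50 nM final, buffer PBS pH 7.4 with 0.01% Tween-20, all steps at room temperature.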
CtBP-E1A blk: blocks the CtBP interaction with E1A. AlphaScreen GST-E1A/His-CtBP binding, 1536-well; hits give low values. activity change, % (test concentration not listed). actives 0.49% (n = 340,000). AID 651724; in the data active = activity change below about -65%; inconclusive = mostly about -30% to -63%; note: % is set by controls: 0 for no effect and ±100 for the full control effect
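In 5 uL wells, 23 nL compound meets equimolar GST-E1A and His-CtBP (5X stock 125 nM each) for 2 h, 37 °C. Beads (5X, 50 ug/mL) then 1 h, 37 °C, dark.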
Six1-Eya2 inh: blocks human Six1 binding to Eya2 | AlphaScreen GST-Six1/His-Eya2 binding, biochemical; hits give low values | actives 0.56% (n = 360,000) | AID 651725 | activity change, % (concentration not given with the values) | Q15475+O00167; in the data active = activity change below about -65%; inconclusive = mostly about -30% to -63%; note: % is set by controls: 0 for no effect and ±100 for the full control effect
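AlphaScreen luminescence read after one hour at 37 °C in darkness. Pin-transferred compounds met GST-Six1 and His-Eya2 protein (5X stock 250 nM/500 nM) plus glutathione donor and Ni-chelate acceptor beads (5X, 50 ug/mL).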
JMJD2E inh-1: inhibitors of human JMJD2E demethylase, 8HQ series round 1. shares compounds with BAZ2B inh. JMJD2E demethylase, FDH-coupled NADH fluorescence. Potency, µM (highest dose often 57 µM), without a hit: at the highest dose activity, negative = inhibition, actives largely listed as inhibitors. actives 89% (n = 130)
ME-1 growth: ME-1 cell growth inhibition; shares compounds with BAZ2B inh; ME-1 cell proliferation, ATP luminescence, 48 h; Potency, µM (series often up to 56.1 µM), inactives show top-dose activity change, negative = inhibition, actives largely listed as inhibitors; actives 20% (n = 140)
JMJD2E inh-2: JMJD2E (human) demethylase inhibition, confirmation; shares compounds with JMJD2A Tudor inh; Recombinant JMJD2E, FDH-coupled NADH fluorescence (FDH is formaldehyde dehydrogenase); Potency, µM (doses to about 56.8 µM), inactives show at the highest dose activity change, negative = inhibition, hits mostly inhibitors; actives 93% (n = 140)
FDH inh: counter-screen for JMJD2E inhibitors: Pseudomonas putida formaldehyde dehydrogenase | FDH enzyme assay, NADH fluorescence kinetic | shares compounds with JMJD2A Tudor inh | Potency, µM (doses to about 56.7 µM), without a hit: top-dose activity, negative = inhibition, hits mostly inhibitors | actives 10% (n = 140) | AID 2680
G9a inh-2: inhibits human G9a histone lysine methyltransferase, hit confirmation; shares compounds with JMJD2A Tudor inh; G9a H3K9 monomethylation, AlphaScreen, 2 h; Potency, µM, actives largely listed as inhibitors; actives 89% (n = 370); AID 588344; note: potency is the fitted concentration of half-maximal effect; nearly all actives have a fitted effect of over 65% in size
* hit, by the source's call; ? = inconclusive; / = no result shown; ! = not active in a repeat; [ ] = dose if it differs, or a comment. The list is not random: actives were taken first. Their share in the collection is about 10%. Unless noted, calls come from the whole dose curve; as a rule, active = well fitted curve in the direction sought with a large enough effect; inconclusive = small, poorly fitted or top-dose-only effect, or another doubt; inactive = no such curve, though single readings can be large; an effect the other way counts as inactive or inconclusive.

SMILES	JMJD2A Tudor inh	HP1b binding inh	G9a inh-1	BAZ2B inh	CtBP-E1A blk	Six1-Eya2 inh	G9a inh-2	others
CC(C)NC(=O)N1CCC2(CC1)CCN(C(=O)Oc1ccccc1)CC2	/	/	-19%[12.7 µM]	/	/	/	/
Fc1cccc(CCNCc2ccccn2)c1	3.5µM*	-1%	1.6µM*	20µM*	-14	-11	28*
O=C1CN=C(c2ccccc2)c2cc(Cl)ccc2N1CC1CC1	/	/	-39%[12.7 µM]	/	/	/	/
CCCCc1ccc(C(=O)O)nc1	9%	33%	6µM*!	4µM*	-68*	-87*	/	ME-1 growth=?
CN1CC[C@]2(C)c3cc(O)ccc3N(C)[C@@H]12	/	/	8.9µM*	/	/	/	/	JMJD2E inh-2=10µM*;FDH inh=?
Cc1cc(=O)oc2c1c(C)nn2-c1nn[nH]n1	14µM*	?	0.71µM*	40µM*	-23	-17	0.36*
Fc1ccccc1CN1CCN(c2ccc(Cl)cc2)CC1	-7%	28%	19%[2.33 µM]	-1%	-1	-7	/
CN1CCC(n2nccc2N)CC1	2%	23%	0%[12.7 µM]	-9%	-1	2	/
CN(C(=O)CSc1nc2ccc(NC(=O)COc3ccc(Cl)cc3)cc2s1)c1ccccc1	-8%	39%	7%[59 µM]	-4%	/	/	/
Cn1c(CNC(=O)c2ccco2)nnc1SCC(=O)N1c2ccccc2Sc2ccccc21	-7%	21%	?	-35%	-6	-22	1*
O=C(O)c1ccc(O)c2ncc(N3CCNCC3)cc12	/	/	/	/	/	/	/	JMJD2E inh-1=4.1µM*;JMJD2E inh-2=?;FDH inh=-36%
CN(N=O)c1cc(O)ccc1O	6.3µM*	?	0.6µM*	/	/	/	/	ME-1 growth=40µM*
CCCCNC(=O)Oc1c(Br)cc2sc(=O)oc2c1Br	/	/	8.9µM*	50µM*	/	/	/	ME-1 growth=?
CSc1ccc(CN2CCN(C(=O)COc3cccc(C)c3)CC2)cc1	8.9µM*	40µM*	10µM*	50µM*	-15	5	40*
COc1ccccc1CN1CCCC2(CCN(C(=O)Oc3ccccc3)CC2)C1	/	/	-5%[12.7 µM]	/	/	/	/
Cc1cc(N2CCNCC2)nc2ccccc12	-17%	34%	?	-5%	7	2	?

Bioassay records as filed in PubChem BioAssay.
